# Data taken from PubChem BioAssay AID720706 (Broad Institute, 2013).
# About 5,500 (1.6%) of roughly 350,000 compounds were called active. This is one part of a sample in which actives are shown more often than they occur.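 Rule for the calls: active = significant combined selectivity score with lowered wild-type GFP, culture density cut under 30%, mutant RFP and density less affected; inactive = any of these conditions unmet.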
# Experiment: reduced GFP signal of wild-type E. coli, primary screen, bacterial rRNA inhibitor project, GFP/RFP fluorescence, OD600, single point (AID 720706)
# Conditions: E. coli WT GFP vs humanized-ribosome RFP mutants, 24 h; GFP signal change (wild-type ribosome): stronger effect = lower value, DMSO median 0, no signal -100; OD600 change: measured here: OD600 growth, DMSO median 0, no signal -100; RFP signal change: measured here: RFP humanized mutant strains, DMSO median 0, no signal -100, concentration not given here
SMILES,GFP signal change (wild-type ribosome),OD600 change,RFP signal change
CN1CCN(c2ccc(NC(=O)c3ccc4c(c3)OCCO4)cc2Cl)CC1,3.42% (inactive),2.75%,-7.15%
C[C@@H]1CCCCO[C@H](CN(C)C(=O)Nc2ccccc2)[C@H](C)CN([C@@H](C)CO)C(=O)c2cc(N(C)C)ccc2O1,-1.6% (inactive),2.72%,-1.91%
CNC[C@@H]1Oc2ccc(NC(C)=O)cc2CC(=O)N(C)C[C@@H]1C,-0.631% (inactive),1.55%,0.729%
O=C(Nc1cccc(Cl)c1)N1C[C@@H]2[C@H](c3ccccc31)[C@H](CO)N2Cc1ccncc1,-19.3% (active),-14%,2.23%
CC(C)Cc1nnc(NC(=O)CCc2ccccc2)s1,2.89% (inactive),0.415%,0.86%
CCCC#Cc1ccc([C@@H]2[C@@H](CO)N3C(=O)CN(C(=O)Nc4ccc(F)cc4)C[C@@H]23)cc1,-0.84% (inactive),-38.9%,19.5%
CO[C@H]1CN(C)C(=O)c2cc(NC(=O)c3cnccn3)ccc2OC[C@@H](C)N(CC2CC2)C[C@@H]1C,1.98% (inactive),-3.03%,-2.31%
O=C(N[C@@H]1C=C[C@H](CC(=O)N2CCOCC2)O[C@H]1CO)c1ccccn1,4.32% (inactive),4.06%,0.272%
COc1ccc(-c2nc(N)ncc2-c2ccc(Cl)cc2)c(O)c1,-4.3% (inactive),-9.82%,0.567%
COc1ccc(Cl)cc1NC(=O)NC(C)C(C)(C)C (configuration not stated),-0.51% (inactive),1.25%,0.006%
C[C@H](CO)N1C[C@H](C)[C@@H](CN(C)C(=O)c2ccncc2)Oc2cc(C3=CCCCC3)ccc2S1(=O)=O,-1.29% (inactive),-9.47%,-3.74%
O=C(C[C@H]1C[C@H]2c3cc(NC(=O)C4CCOCC4)ccc3O[C@H]2[C@@H](CO)O1)NCCN1CCCCC1,5.5% (inactive),7.29%,1.6%
O=C(Nc1ccccc1F)N[C@@H]1C=C[C@H](CC(=O)N2CCCCC2)O[C@@H]1CO,3.61% (inactive),6.08%,-0.341%
COc1ccc(CNC(=O)C2CCN(C(=O)c3ccco3)CC2)cc1,-1.02% (inactive),2.41%,0.192%
CC(C)NC(=O)N1CCCCN2[C@@H](CO)[C@@H](c3ccc(C#C[C@@H](C)O)cc3)[C@@H]2C1,5.76% (inactive),13.1%,-1.96%
S=C(Nc1ccc(Cl)cc1Cl)N1CCCC1,-29.6% (active),3.51%,-5.19%
CCCNC(=O)N(C)C[C@H]1Oc2ncc(-c3ccc(C(=O)N(C)C)cc3)cc2C(=O)N([C@@H](C)CO)C[C@@H]1C,6.11% (inactive),12.2%,-1.77%
COc1cccc(S(=O)(=O)N2CC3(CCN(C)CC3)c3c(n(C)c4cc(OC)ccc34)[C@H]2CO)c1,-0.483% (inactive),-1.36%,0.12%
CCCNC(=O)c1cc2c(c(-c3cccc(-c4ccc(C#N)cc4)c3)n1)[C@@H](CCO)N(C(=O)CC)C2,-28.9% (active),-16.6%,9.41%
O=C(C(=O)N1CCC(CNS(=O)(=O)Cc2ccccc2)CC1)c1cc2ccccc2o1,-14% (active),-14.9%,2.73%
CS(=O)(=O)N(CC(=O)N1CCN(Cc2ccccc2)CC1)c1ccc2c(c1)OCCO2,3.15% (inactive),8.73%,-8.62%
O=C(Nc1nnc(Cc2ccccc2)s1)c1cnccn1,13.9% (inactive),13.3%,1.31%

SMILES,GFP signal change (wild-type ribosome),OD600 change,RFP signal change
O=C(Nc1nnc(Cc2ccc(Cl)cc2)s1)c1ccncc1,-25.9% (active),0.397%,10.4%
CCn1c(CNC(=O)c2cc(OC)c(OC)c(OC)c2)cc2cc(C)ccc21,15.4% (inactive),1.59%,-1.24%
COc1ccc(NC(=O)N2CCC(Cc3ccccc3)CC2)cc1,-3.82% (inactive),-5.59%,-1.73%
CCCNC(=O)N1CC(=O)N2[C@@H](CO)[C@H](c3ccc(-c4ccc(C)cc4)cc3)[C@@H]2C1,2.33% (inactive),1.16%,-7.67%
Cc1cc(-c2ccc(C)c(S(=O)(=O)NCCCN(Cc3ccccc3)C(C)C)c2)on1,-6% (inactive),-18.2%,1.25%
CCc1cccc(NC(=O)CCNS(=O)(=O)c2cccc3nonc23)c1,-13.3% (inactive),-12.7%,18.6%
O=C(CC1CC1)N1[C@@H](CO)[C@H](c2ccccc2)C12CN(Cc1cccnc1)C2,1.16% (inactive),-2.09%,1.37%
O=S(=O)(Nc1ccc(OC(F)(F)F)cc1)c1cccc2nonc12,-39% (active),-15.7%,-10.9%
COCC#Cc1ccc([C@@H]2[C@@H](CO)N3CCCCN(C(=O)COC)C[C@@H]23)cc1,4.36% (inactive),1.27%,-1.64%
COc1cccc(Nc2nc(N)c([N+](=O)[O-])c(NCc3ccco3)n2)c1,-45.5% (active),-19.5%,-12.3%
CCOc1ccccc1NC(=S)C(=C([O-])c1ccc2c(c1)OCCO2)[n+]1ccc(CC)cc1,-17.2% (active),-16.2%,11.5%
Brc1ccc2c(c1)[C@H]1OCC[C@H]1[C@@H](c1cccs1)N2,-43.8% (active),-30.6%,-11.9%
COc1ccc(Cn2c(=O)oc3ccccc32)cc1,-5.68% (inactive),1.5%,2.85%
C[C@@H]1CN([C@H](C)CO)C(=O)c2cc(NC(=O)Cn3cnnn3)ccc2O[C@@H]1CN(C)Cc1ccc(C(F)(F)F)cc1,-1.05% (inactive),-5.5%,-0.189%
O=C(C[C@H]1C=C[C@H](NC(=O)C2CCOCC2)[C@@H](CO)O1)NCC1CC1,-0.532% (inactive),2.38%,0.125%
CC(NC(=O)Nc1ccc2c(c1)OCO2)c1ccncc1 (configuration not stated),13.1% (inactive),4.68%,1.46%
Cn1cnc(CCNC(=O)C[C@@H]2CC[C@H]3[C@@H](COC[C@@H](O)CN3C(=O)Nc3ccc(Cl)cc3)O2)c1,-23.1% (inactive),-23.2%,-3.05%
S=C(NCCc1ccccc1)NCC1CCCO1 (configuration not stated),8.89% (inactive),4.83%,-3.48%
O=C(C[C@@H]1CC[C@H](NC(=O)C2CCC2)[C@@H](CO)O1)NC1CCCCC1,3% (inactive),3.16%,-1.22%
C=C(C)COc1ccc(-c2ncncc2-c2ccc(OC)cc2)c(O)c1,-11.6% (inactive),-10.7%,-1.31%
CC(=O)Nc1ccc(CNc2nc(NCCN(C)C)nc3cc(-c4ccccc4)sc23)cc1,-20.5% (active),-5.3%,1.68%
CSc1ccccc1OCc1cc(C(=O)N(C)CCc2c(C)n[nH]c2C)no1,-27.9% (inactive),-25.7%,-4.44%

SMILES,GFP signal change (wild-type ribosome),OD600 change,RFP signal change
OC[C@@H]1[C@@H](c2ccccc2)C2(CN(Cc3cccc(F)c3)C2)N1CC1CCCC1,-23.5% (inactive),-64.7%,20.6%
O=C(N[C@H]1CC[C@@H](CCNS(=O)(=O)Cc2ccccc2)O[C@H]1CO)c1ccccc1F,1.77% (inactive),2.62%,1.25%
C[C@@H]1CC=CC[C@@H](c2ccccc2)NC(=O)[C@@H](Cc2ccccc2)N(C)C(=O)c2ccccc2O1 (mixture of isomers),-3.7% (inactive),-8.18%,-0.954%
CCN(CC)CCOCCOc1ccc(Cl)c2ccccc12,-15.6% (inactive),-34.8%,10.8%
C[C@H](CO)N1C[C@H](C)[C@H](CN(C)C(=O)Nc2ccc(C(F)(F)F)cc2)Oc2ccc(NS(=O)(=O)c3ccccc3)cc2CC1=O,2.52% (inactive),-0.79%,1.4%
COc1ccc2c3c(n(C)c2c1)[C@@H](CO)N(Cc1ccccc1OC)CC31CN(CC2CCOCC2)C1,2.13% (inactive),1.76%,-0.161%
Cc1ccccc1-c1cc(C(=O)NCC2CC2)n(CC2CC(c3cccnc3)=NO2)n1 (configuration not stated),-8.08% (inactive),-3.34%,-12%
Cc1cccc(NC(=O)CCn2c(=O)oc3ccccc32)c1,3.5% (inactive),2.74%,-1.45%
COc1ccc(NC(=O)CN(Cc2ccccc2)S(C)(=O)=O)cc1OC,7.38% (inactive),3.04%,2.82%
C[C@H](CO)N1C[C@H](C)[C@H](CN(C)C(=O)C2CC2)Oc2cc(-c3cccnc3)ccc2S1(=O)=O,-1.18% (inactive),3.4%,0.533%
CSc1nnc(NC(=O)c2nc(S(=O)(=O)Cc3ccc(C)cc3)ncc2Cl)s1,2.78% (inactive),-0.98%,0.486%
CC1CCCCC12NC(=O)N(CC(=O)OCc1c(F)cccc1Cl)C2=O (configuration not stated),-24.1% (active),-16.3%,0.314%
CCNC(=O)Nc1ccc2c(c1)C(=O)N(C)[C@H]1CC[C@H](CC(=O)NCC3CCCCC3)O[C@@H]1CO2,-0.861% (inactive),-5.67%,0.251%
COc1ccc(OC)c(-c2csc(NC(=O)C3=NNC(=O)CC3)n2)c1,-21.6% (inactive),-29.6%,-5.17%
Cc1cc(C)c2cc(CN(Cc3cccs3)Cc3nnnn3CC3CCCO3)c(=O)[nH]c2c1 (configuration not stated),-37.2% (active),-22.2%,-2.73%
C[C@@H]1CN([C@H](C)CO)C(=O)c2cc(-c3cccc(F)c3)cnc2O[C@H]1CN(C)C(=O)Nc1ccccc1F,-2.5% (inactive),-5.06%,-1.42%
O=C(NCC1CC1)[C@@H]1[C@@H](CO)[C@@H]2Cn3c(ccc(-c4ccncc4)c3=O)[C@H]1N2Cc1nccs1,2.96% (inactive),4.86%,-1.83%
CC(C)=C1SC(N2CCN(c3ccc(C)c(Cl)c3)CC2)=NC1=O,-1.49% (inactive),-2.03%,-2.71%
CCC(=O)N(C)C[C@@H]1Oc2ncc(-c3ccccc3OC)cc2C(=O)N([C@@H](C)CO)C[C@@H]1C,-1.63% (inactive),0.66%,1.16%
Cc1cccc(CNS(=O)(=O)c2ccc(-c3cnc(C4CC4)o3)cc2)c1,-28.7% (active),-23%,-6.22%
